Several values for one entry are separate records, joined by “and”; a condition that tells them apart may be missing. Equal values may be shown once. Inconclusive results are not listed. Where a structure was tested more than once in an assay, its records may differ in their call. Activity calls are given as the source filed them. Unless noted, the call rests on the fitted dose curve; in most records, active means well fitted curve in the direction sought with a large enough effect in the repeat runs; inconclusive means weak or mixed curves; inactive means no such curve, though single readings can be large; an effect the other way counts as inactive or inconclusive.
Tests used:
[1] = qHTS assay to identify small molecule antagonists of the estrogen related receptor (ERR) signaling pathway from Tox21 library - cell viability counter screen (AID 1224834); further: nearly all actives have a fitted effect of over 30% in size; further: potency means the concentration at half of the fitted maximal effect
Outline: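 Compounds in DMSO were pinned onto ERR cells that had been incubated for 6 h, and the plates were held at 37 C for 17.5 h. CellTiter-Fluor reagent was then added and fluorescence was measured after 30 min.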

[2] = biological target: Luciferin 4-monooxygenase (Photinus pyralis) (UniProt P08659); assay: qHTS assay to identify small molecule inhibitors of firefly luciferase (AID 1224835); further: nearly all actives have a fitted effect of over 25% in size; further: potency means the concentration at half of the fitted maximal effect
Outline: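 Biochemical qHTS: compounds run as interplate titrations against purified firefly enzyme, with D-luciferin and ATP each at its KM concentration. Light output recorded by CCD imaging.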

[3] = qHTS assay to identify small molecule antagonists of the constitutive androstane receptor (CAR) signaling pathway - cell viability counter screen (AID 1224837); further: nearly all actives have a fitted effect of over 45% in size; further: potency means the concentration at half of the fitted maximal effect
Outline: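 Cells are seeded, rested 4 hr at 37 C/5% CO2, dosed with compound (15-point series) and 50 nM CITCO, incubated a further 23 hr, and then CellTiter-Fluor reagent is added before fluorescence is read. The line is HepG2 with stable hCAR and CYP2B6-2.2kb.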

[4] = biological target: Nuclear receptor subfamily 1 group I member 3 (Homo sapiens) (UniProt Q14994); assay: qHTS assay to identify small molecule antagonists of the constitutive androstane receptor (CAR) signaling pathway (AID 1224838);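 further: HepG2 cells stably expressing hCAR with CYP2B6 luciferase reporter stimulated by CITCO; nearly all actives have a fitted effect of over 40% in size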; further: potency means the concentration at half of the fitted maximal effect
Outline: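 Luminescence from a CYP2B6-2.2kb promoter reporter in hCAR-expressing HepG2 cells reflects CAR signaling. Cells received compounds at 15 concentrations and 50 nM CITCO (final), then incubated 24 h at 37 C/5% CO2.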

[5] = biological target: Nuclear receptor subfamily 1 group I member 3 (Homo sapiens) (UniProt Q14994); assay: qHTS assay to identify small molecule agonists of the constitutive androstane receptor (CAR) signaling pathway (AID 1224839); further: nearly all actives have a fitted effect of over 15% in size; further: potency means the concentration at half of the fitted maximal effect;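 on activation: HepG2 cells stably carrying human CAR and a CYP2B6 luciferase reporter; on the % scale 0 is the no-effect control and ±100 the full control effect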
Outline: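 Luminescence read-out (ONE-Glo, 30 min, room temperature) from double-stable HepG2-CYP2B6-hCAR cells exposed 24 h to 15-point compound series in presence of 0.75 uM PK11195 final.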

[6] = qHTS assay to identify small molecule antagonists of the estrogen related receptor signaling pathway with the pleiotropic PPARgamma coactivator (PGC) from Tox21 10K library - cell viability counter screen (AID 1224840; active means well fitted cell-killing curve with a large enough effect in the repeat runs, not every such curve was filed as active; further: nearly all actives have a fitted effect of over 40% in size; further: potency means the concentration at half of the fitted maximal effect)
Outline: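 Cell viability is measured by CellTiter-Fluor fluorescence in PGC/ERR cells that receive compounds after a 6-hour attachment period and are then incubated 17.5 hours at 37 C.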

[7] = biological target: Thyrotropin receptor (Homo sapiens) (UniProt P16473); assay: qHTS assay to identify small molecule agonists of the thyroid stimulating hormone receptor (TSHR) signaling pathway (AID 1224843; calls by dose curve; further: nearly all actives have a fitted effect of over 45% in size; further: potency means the concentration at half of the fitted maximal effect; on activation: on the % scale 0 is the no-effect control and ±100 the full control effect)
Outline: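 Agonist-mode screen: TSHR HEK293 cells received test chemicals for half an hour at room temperature, then HTRF cAMP detection reagents for one hour prior to fluorescence measurement. Each chemical ran as a 15-concentration series, triplicated.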

[8] = qHTS assay to identify small molecule agonists of the hypoxia (HIF-1) signaling pathway - cell viability counter screen (AID 1224844; calls by dose curve; further: nearly all actives have a fitted effect of over 50% in size; further: potency means the concentration at half of the fitted maximal effect)
Outline: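 Viability counter screen: HRE-bla ME-180 cells plated 5 hrs before compound addition, treated 17 hrs at 37C and 5% CO2, then CellTiter-Glo added after the FRET reporter read; luminescence after 30 min.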

[9] = qHTS assay to identify small molecule agonists of H2AX (AID 1224845; active means well fitted activation curve with a large enough effect in the signal ratio in the repeat runs, not every such curve was filed as active; the % refers to the signal ratio; further: potency means the concentration at half of the fitted maximal effect)
Outline: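 Wild-type CHO-K1 cells, plated overnight, exposed 3hr at 37C to 15 concentrations (0.76% DMSO final). Lysed, then HTRF anti-pH2AX (S139) cryptate and anti-H2AX-d2 antibodies, 24 hr room temperature; 665/620 nm emission read.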

[10] = qHTS assay to identify small molecule agonists of the hypoxia (HIF-1) signaling pathway (AID 1224846; active means well fitted activation curve with a large enough effect in the signal ratio in the repeat runs, not every such curve was filed as active; the % refers to the signal ratio; further: on the % scale 0 is the no-effect control and ±100 the full control effect)
Outline: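 Agonist mode reporter screen. ME-180 cells stably expressing bla under HRE control received test compounds in DMSO for 17 hrs (37C, 5% CO2), and beta-lactamase activity was then detected with the CCF4-AM FRET substrate.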

[11] = qHTS assay to identify small molecule agonists of H2AX - cell viability counter screen (AID 1224847; calls by dose curve; further: nearly all actives have a fitted effect of over 30% in size; further: potency means the concentration at half of the fitted maximal effect)
Outline: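 CHO-K1 wt, 1000 cells/well, o/n 37C; cpds 15 conc, 3 h 37C, 0.76% DMSO; CellTiter-Glo, 30 min RT, luminescence.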

[12] = qHTS RealTime-Glo MT Cell Viability Assay in HepG2 cells - 24 hour (AID 1224867); further: on the % scale 0 is the no-effect control and ±100 the full control effect; nearly all actives have a fitted effect of over 50% in size
Outline: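 qHTS, HepG2, 600 cells/well, RealTime-Glo (NanoLuc + prosubstrate) added with cells; 5 h preincubation; DMSO compound addition; 37 C; luminescence at 0/8/16/24/32/40 h.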

[13] = qHTS RealTime-Glo MT Cell Viability Assay in HEK293 cells - 32 hour (AID 1224868); further: nearly all actives have a fitted effect of over 50% in size; further: potency means the concentration at half of the fitted maximal effect
Outline: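 Assay medium contained NanoLuc luciferase plus cell-permeant prosubstrate, added with HEK293 cells at 600 cells/well. After 5 h at 37 C/5% CO2 compounds were added; plates stayed at 37 C for 40 h with serial luminescence reads.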

[14] = A CellTox Green Cytotoxicity Assay to monitor cytotoxicity in HEK293 cells - 0 hour (AID 1224869); further: on the % scale 0 is the no-effect control and ±100 the full control effect; nearly all actives have a fitted effect of over 50% in size
Outline: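 Dead-cell fluorescence measured kinetically: asymmetric cyanine dye, HEK293, 600 cells/well, 5 h settle, 23 nL cpd/DMSO, 37 C, reads 0–40 h every 8 h.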

[15] = qHTS RealTime-Glo MT Cell Viability Assay in HepG2 cells - 40 hour (AID 1224870); further: nearly all actives have a fitted effect of over 50% in size; further: potency means the concentration at half of the fitted maximal effect
Outline: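 HepG2 cells (600/well) mixed with RealTime-Glo MT reagent, settled 5 h at 37 C/5% CO2 before compound addition. Nonlytic NanoLuc luminescence from viable-cell prosubstrate reduction read repeatedly during 40 h treatment at 37 C.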

[16] = qHTS assay to identify small molecule agonists of the constitutive androstane receptor (CAR) signaling pathway - cell viability counter screen (AID 1224836); further: on the % scale 0 is the no-effect control and ±100 the full control effect; nearly all actives have a fitted effect of over 45% in size
Outline: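 Viability read-out: CellTiter-Fluor fluorescence after 23 h compound exposure at 37 C/5% CO2 in double-stable HepG2-CYP2B6-hCAR cells, with PK11195 present at 0.75 uM final; compounds tested in 15-point titration.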

[17] = qHTS assay to identify small molecule antagonists of the estrogen related receptor signaling pathway with the pleiotropic PPARgamma coactivator (PGC) from Tox21 10K library (AID 1224841; call rule not given here)
Outline: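 Cells stably carrying the PGC/ERR reporter, seeded at 2,000 per well, received pin-transferred compounds 6 h post-plating. Exposure lasted 18 h at 37 C. Signal: One-Glo luminescence.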

[18] = qHTS assay to identify small molecule agonists of the estrogen related receptor signaling pathway with the pleiotropic PPARgamma coactivator (PGC) from Tox21 10K library (AID 1224842); further: on the % scale 0 is the no-effect control and ±100 the full control effect; nearly all actives have a fitted effect of over 15% in size
Outline: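 PGC/ERR reporter cell line, 2,000 cells per well, incubated 6 h at 37 C before 23 nL compound in DMSO was added. After 18 h at 37 C, One-Glo luminescence read following 30 min at room temperature.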

[19] = qHTS assay to identify small molecule antagonists of the estrogen related receptor (ERR) signaling pathway from Tox21 library (AID 1224848); further: nearly all actives have a fitted effect of over 50% in size; further: potency means the concentration at half of the fitted maximal effect
Outline: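 Quantitative high-throughput format: ERR reporter cells (2,000/well) pre-incubated 6 h, treated 18 h at 37 C with compounds in DMSO alongside positive and negative controls, then read by ONE-Glo luminescence.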

[20] = qHTS assay to identify small molecule agonists of the estrogen related receptor (ERR) signaling pathway from Tox21 library (AID 1224849; calls by dose curve; further: on the % scale 0 is the no-effect control and ±100 the full control effect; nearly all actives have a fitted effect of over 15% in size); conditions: ERR reporter cell line, ONE-Glo luciferase, 18 h
Outline: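 Quantitative HTS in agonist format: NTP ERR cell line, compounds transferred in DMSO after 6 h plating, 18 h incubation at 37 C, ONE-Glo luminescence endpoint.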

[21] = at 92.4 µM (top of the series) unless noted

Chain of Nuclear receptor subfamily 1 group I member 3 (Homo sapiens) (Q14994 whole entry, looked up): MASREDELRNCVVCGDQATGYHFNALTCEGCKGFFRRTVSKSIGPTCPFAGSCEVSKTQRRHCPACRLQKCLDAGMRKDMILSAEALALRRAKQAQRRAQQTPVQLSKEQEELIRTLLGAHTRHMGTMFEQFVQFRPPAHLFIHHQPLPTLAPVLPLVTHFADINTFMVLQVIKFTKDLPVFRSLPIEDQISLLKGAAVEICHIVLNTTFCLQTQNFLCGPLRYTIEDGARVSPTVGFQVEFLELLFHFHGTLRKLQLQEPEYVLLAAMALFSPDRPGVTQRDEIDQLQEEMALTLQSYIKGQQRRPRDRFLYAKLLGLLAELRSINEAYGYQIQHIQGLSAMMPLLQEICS
Chain of Thyrotropin receptor (Homo sapiens) (P16473 whole entry, looked up): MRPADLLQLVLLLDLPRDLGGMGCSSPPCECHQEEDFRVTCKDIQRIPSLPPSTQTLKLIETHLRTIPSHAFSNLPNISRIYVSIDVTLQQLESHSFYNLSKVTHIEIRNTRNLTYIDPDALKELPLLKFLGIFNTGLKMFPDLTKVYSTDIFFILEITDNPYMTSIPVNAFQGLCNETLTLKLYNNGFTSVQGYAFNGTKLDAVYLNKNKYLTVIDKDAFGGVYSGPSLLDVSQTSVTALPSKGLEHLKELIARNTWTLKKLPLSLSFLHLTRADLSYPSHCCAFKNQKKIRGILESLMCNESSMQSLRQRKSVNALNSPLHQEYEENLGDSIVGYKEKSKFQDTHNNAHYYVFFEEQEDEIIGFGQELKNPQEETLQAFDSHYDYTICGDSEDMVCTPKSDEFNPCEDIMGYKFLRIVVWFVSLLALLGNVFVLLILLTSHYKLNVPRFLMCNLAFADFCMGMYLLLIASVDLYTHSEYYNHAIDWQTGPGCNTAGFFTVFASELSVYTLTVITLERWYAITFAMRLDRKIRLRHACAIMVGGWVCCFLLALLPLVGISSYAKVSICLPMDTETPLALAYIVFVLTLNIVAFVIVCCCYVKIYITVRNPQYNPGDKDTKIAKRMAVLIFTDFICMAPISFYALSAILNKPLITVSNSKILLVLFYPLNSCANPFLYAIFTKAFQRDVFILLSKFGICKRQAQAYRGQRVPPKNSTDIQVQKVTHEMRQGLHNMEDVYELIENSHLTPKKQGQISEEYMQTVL
Chain of Luciferin 4-monooxygenase (Photinus pyralis) (P08659 whole entry, looked up): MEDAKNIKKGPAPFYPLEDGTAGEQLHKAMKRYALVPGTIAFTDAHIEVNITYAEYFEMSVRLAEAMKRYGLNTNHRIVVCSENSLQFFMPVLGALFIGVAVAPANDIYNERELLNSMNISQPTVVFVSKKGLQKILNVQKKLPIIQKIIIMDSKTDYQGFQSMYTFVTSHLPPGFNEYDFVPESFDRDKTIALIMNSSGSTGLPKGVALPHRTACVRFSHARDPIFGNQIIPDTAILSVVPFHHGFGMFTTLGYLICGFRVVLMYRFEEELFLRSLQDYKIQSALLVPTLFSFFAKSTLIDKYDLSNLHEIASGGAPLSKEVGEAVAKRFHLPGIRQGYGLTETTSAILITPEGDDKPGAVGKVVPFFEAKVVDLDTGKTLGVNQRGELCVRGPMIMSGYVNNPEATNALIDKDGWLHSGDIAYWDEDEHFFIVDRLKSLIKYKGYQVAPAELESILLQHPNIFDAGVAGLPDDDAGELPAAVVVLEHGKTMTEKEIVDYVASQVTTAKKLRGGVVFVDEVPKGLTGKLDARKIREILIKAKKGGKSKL

CC[N+]1(CC)CCC(OC(=O)C(O)(c2ccccc2)c2ccccc2)C1 (centres undefined)
inactive: Potency [1] | Potency [2] | Potency [3] | Potency [4] | Potency [5] | Potency [6] | Potency [7] | Potency [8] | Potency [9] | Potency [10] | Potency [11] | Potency [12] | Potency [13] | Potency [14] | Potency [15]

C[N+]1(C)[C@@H]2CC[C@H]1CC(OC(=O)C(CO)c1ccccc1)C2 (some centres undefined)
active: Potency [15] 23.9 µM
inactive: Potency [1] | Potency [2] | Potency [3] | Potency [6] | Potency [8] | Potency [9] | Potency [11] | Potency [12] | Potency [13] | Potency [14]

CC(Cc1ccccc1)N(C)Cc1ccco1 (centres undefined)
inactive: Potency [1] | Potency [2] | Potency [16] | Potency [3] | Potency [6] | Potency [8] | Potency [9] | Potency [10] | Potency [11] | Potency [13] | Potency [14] | Potency [15]

COc1ccc2[nH]cc(CCN(C(C)C)C(C)C)c2c1
inactive: Potency [1] | Potency [2] | Potency [16] | Potency [4] | Potency [5] | Potency [6] | Potency [8] | Potency [9] | Potency [10] | Potency [11] | Potency [13] | Potency [14] | Potency [15]

C[C@]12C/C(=C/O)C(=O)C[C@@H]1CC[C@@H]1[C@@H]2CC[C@@]2(C)[C@H]1CC[C@]2(C)O
inactive: Potency [2] | Potency [3] | Potency [4] | Potency [5] | Potency [6] | Potency [18] | Potency [7] | Potency [11] | activity change, positive = activation ([20]; at 42.5 µM (top of the series)) -37.2% | activity change, positive = activation ([20]; at 92.4 µM (top of the series)) -61.4% | Potency [12] | Potency [13] | Potency [14]
active: Potency [1] 55 µM | Potency [17] 43.7 µM and 26.6 µM | Potency [8] 24.8 µM and 19 µM | Potency [9] 90.6 µM | Potency [19] 34.7 µM and 33.5 µM

CC(C)N(C(=O)SC/C(Cl)=C/Cl)C(C)C
inactive: Potency [1] | Potency [2] | Potency [3] | Potency [4] | Potency [5] | Potency [6] | Potency [8] | Potency [9] | Potency [10] | Potency [12] | Potency [13] | Potency [14] | Potency [15]
active: Potency [7] 17.3 µM

CC(=O)[O][Sn]([c]1ccccc1)([c]1ccccc1)[c]1ccccc1
active: Potency [1] 0.217 µM | Potency [2] 2.24 µM | Potency [3] 154 nM | Potency [4] 0.0545 µM | Potency [6] 0.172 µM | Potency [17] 0.545 µM | Potency [9] 0.101 µM | Potency [11] 0.142 µM | Potency [19] 77 nM | Potency [13] 0.0389 µM
inactive: Potency [5] | Potency [18] | activity change, positive = activation [20, 21] -74% | Potency [14]

O=C(NC(=O)c1ccccc1Cl)Nc1ccc(OC(F)(F)F)cc1
inactive: Potency [1] | Potency [2] | Potency [16] | Potency [4] | Potency [5] | Potency [6] | Potency [7] | Potency [8] | Potency [9] | Potency [10] | Potency [11] | Potency [12] | Potency [14] | Potency [15]

CCOP(=O)(Sc1ccccc1)Sc1ccccc1
inactive: Potency [1] | Potency [2] | Potency [16] | Potency [4] | Potency [6] | Potency [8] | Potency [10] | Potency [12] | Potency [14] | Potency [15]
active: Potency [5] 21.7 µM

CCN(CC)C(=S)S
active: Potency [1] 54.9 µM and 13.6 µM and 24.3 µM | Potency [3] 13.6 µM and 17.2 µM | Potency [6] 30.9 µM and 6.08 µM and 13.7 µM | Potency [8] 19.7 µM and 8.66 µM and 9.77 µM | Potency [13] 24.8 µM and 4.87 µM and 11 µM
inactive: Potency [2] | Potency [7] | Potency [9] | Potency [11] | Potency [14]
inactive and 21.9 µM (active): Potency [15]

CC1=C2C[C@H]3[C@@H](CC=C4C[C@@H](O)CC[C@@]43C)[C@@H]2CC[C@]12O[C@@H]1C[C@H](C)CN[C@H]1[C@H]2C
active: Potency [1] 26.6 µM | Potency [6] 26.6 µM | Potency [13] 16.9 µM
inactive: Potency [2] | Potency [3] | Potency [4] | Potency [5] | Potency [7] | Potency [8] | Potency [9] | Potency [10] | Potency [14] | Potency [15]

C#CCO
inactive: Potency [1] | Potency [2] | Potency [3] | Potency [4] | Potency [5] | Potency [6] | Potency [7] | Potency [8] | Potency [9] | Potency [10] | Potency [11] | Potency [12] | Potency [13] | Potency [14] | Potency [15]

CCn1cc[n+](C)c1 (tested in a mixture with another compound)
inactive: Potency [1] | Potency [2] | Potency [3] | Potency [6] | Potency [8] | Potency [9] | Potency [10] | Potency [11] | Potency [12] | Potency [14] | Potency [15]

CCOC(=O)CCN(SN(C)C(=O)Oc1cccc2c1OC(C)(C)C2)C(C)C
active: Potency [5] 27.3 µM | Potency [17] 30.6 µM | Potency [19] 61100 nM
inactive: Potency [1] | Potency [2] | Potency [3] | Potency [4] | Potency [18] | Potency [8] | Potency [9] | Potency [10] | Potency [11] | activity change, positive = activation [20, 21] -43.3% | Potency [12] | Potency [13] | Potency [14] | Potency [15]

[Cl][Hg][c]1ccccc1
inactive: Potency [5] | Potency [9] | Potency [14]
active: Potency [1] 3.44 µM | Potency [2] 6.33 µM | Potency [3] 4330 nM | Potency [4] 3.86 µM | Potency [6] 2.43 µM | Potency [8] 1.38 µM | Potency [11] 7.13 µM | Potency [13] 1.1 µM | Potency [15] 3.09 µM

CCCCON=O
active: Potency [17] 49.8 µM
inactive: Potency [1] | Potency [2] | Potency [16] | Potency [4] | Potency [5] | Potency [6] | Potency [18] | Potency [7] | Potency [9] | Potency [10] | Potency [11] | Potency [19] | activity change, positive = activation [20, 21] -4.4% | Potency [14] | Potency [15]

CC(C)C(Nc1ccc(C(F)(F)F)cc1Cl)C(=O)OC(C#N)c1cccc(Oc2ccccc2)c1 (centres undefined)
inactive: Potency [1] | Potency [2] | Potency [16] | Potency [4] | Potency [6] | Potency [8] | Potency [9] | Potency [11] | Potency [12] | Potency [13] | Potency [14] | Potency [15]
